Among the data in PubChem BioAssay AID761 (NMMLSC, 2007) are percent activity (GTP binding) values, retold here.

The structures appear in SMILES notation. Hit rate of the full screen: of about 190,000 compounds, about 400 (0.21%) were called active. Another 2% or so got no clear call; they are omitted. The entries come from a sample that favours actives as a whole. Values without a mark were called inactive.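 The calls were made as follows: active = percent activity GTP binding at least 20 points away from the 100% baseline, either down as inhibitor or up as activator; inconclusive = compound flagged as likely green fluorescent from well-wide comparison; inactive = the rest.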

For the experiment, the target named is Cell division control protein 42 homolog (Homo sapiens) (UniProt P60953). Briefly: modulators of GTP binding to wildtype Cdc42, primary screen, biochemical, multiplex bead flow cytometry, Bodipy-GTP (AID 761).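 Also: median bead fluorescence of bound Bodipy-FL-GTP at 100 nM; 0% = excess unlabeled GTP control and 100% = no compound control; below 100% means less GTP binding so inhibitor and above means activator.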 Conditions: GST-Cdc42 beads, at 10 µM, actives lie on both sides.
Sequence of Cell division control protein 42 homolog (Homo sapiens) (P60953 whole entry, looked up): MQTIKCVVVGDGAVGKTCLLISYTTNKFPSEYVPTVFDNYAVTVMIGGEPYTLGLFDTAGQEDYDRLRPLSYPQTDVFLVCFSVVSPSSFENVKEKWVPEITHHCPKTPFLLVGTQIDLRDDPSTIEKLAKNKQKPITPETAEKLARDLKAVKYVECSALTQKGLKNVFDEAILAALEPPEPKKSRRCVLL
As for `Cn1c(N)c(C(=O)COC(=O)/C=C/c2ccc(OC(F)F)cc2)c(=O)n(C)c1=O`, the percent activity (GTP binding) was 94%.
Take `CCC1(CC)NC(=O)N(CC(=O)OCC(=O)NC(=O)c2ccccc2)C1=O`: the percent activity (GTP binding) was 101%.
Turning to `O=C(/C=C\c1cn(-c2ccccc2)nc1-c1cccs1)N1CCOCC1`, the percent activity (GTP binding) is 100%.
As for `CC1(C)CC(=O)CC2(C1)NCC(c1ccccc1Cl)c1c2[nH]c2ccccc12` (stereo not drawn), the percent activity (GTP binding) is 96%.
For `CCN(CC)Cc1nc2sc(C)c(C)c2c(=O)[nH]1`, the percent activity (GTP binding) is 94%.
Regarding `CC(=O)c1ccccc1NC(=O)CC1(CC(=O)O)CCCCC1`, the percent activity (GTP binding) was 95%.
Take `CC(C)(C)c1ccc(C(=O)CSc2ncn[nH]2)cc1`: the percent activity (GTP binding) is 103%.
In the case of `CCC1CCCCN1C(=O)CSc1nc2c(c(=O)n(C)c(=O)n2C)n1C` (stereo not drawn), the percent activity (GTP binding) was 98%.
Regarding `Cc1ccc(SC(CC(=O)c2ccc(C(C)(C)C)cc2)C(=O)O)cc1` (stereo not drawn), the percent activity (GTP binding) is 77% (active).
Regarding `O=C(/C=C/c1ccc(Cl)c([N+](=O)[O-])c1)c1cccnc1`, the percent activity (GTP binding) was 79% (active).
For `COc1ccc(NC(=O)CN2C(=O)CSC2=O)cc1`, the percent activity (GTP binding) is 98%.
Then `O=C(COC(=O)c1ccccc1)Nc1cccc(S(=O)(=O)N2CCOCC2)c1`, with 96%.
Regarding `Cc1c(C(N)=O)sc2ncn(CCOc3ccccc3)c(=O)c12`, the percent activity (GTP binding) is 89%.
Consider `Nc1ccc(-c2sc(N)nc2-c2ccccc2)cc1`, for which the percent activity (GTP binding) is 97%.
Then `CC(C)C(O)C1CCN(Cc2nc(Cc3ccccc3Cl)no2)CC1` (stereo not drawn), with 96%; and `Cc1ccc(N2C(=O)C3CC3C2=O)cc1` (stereo not drawn), with 98%.
Consider `S=C(NC1CCCCC1)NN1CCOCC1`, for which the percent activity (GTP binding) was 99%.
Regarding `O=C(NCc1ccco1)C(=O)c1cn(CC(=O)N2CCCCCC2)c2ccccc12`, the percent activity (GTP binding) was 94%.
For `CC(/C=N/NC(=O)c1ccncc1)=C\c1ccco1` the value was 99%.
Regarding `CCCn1nc(Oc2nc(NC(C)C)nc(N(C)C)n2)ccc1=O`, the percent activity (GTP binding) is 97%.
Consider `NC(=O)COc1ccc(NC(=O)c2ccccc2-c2ccccc2)cc1`, for which the percent activity (GTP binding) was 92%.
`Cc1ccccc1CC1(CO)CCCN(C(=O)c2cc(-c3ccccc3)no2)C1` (stereo not drawn): the percent activity (GTP binding) is 98%.
Turning to `COc1ncnc2sc3c(c12)CCCC3`, the percent activity (GTP binding) was 103%.
In the case of `CCOC(=O)C1(Cc2cccc(OC)c2)CCCN(S(=O)(=O)c2cccnc2)C1` (stereo not drawn), the percent activity (GTP binding) was 100%.
Turning to `CCOC(=O)c1ccc(NC2Nc3cc(C)nn3S2)cc1` (stereo not drawn), the percent activity (GTP binding) is 95%.
On to `COc1cc(OC)c(C(=O)OCC(=O)N2CC(=O)Nc3ccccc32)cc1OC`, for which the percent activity (GTP binding) was 103%.
For `O=S(=O)(NC1CC1)c1ccc2c3c(cccc13)CC2` the value was 93%.
On to `O=C(OCC1O[C@@H](OC(=O)c2cc(O)c(O)c(O)c2)[C@@H](OC(=O)c2cc(O)c(O)c(O)c2)[C@@H](OC(=O)c2cc(O)c(O)c(O)c2)[C@@H]1OC(=O)c1cc(O)c(O)c(O)c1)c1cc(O)c(O)c(O)c1` (stereo partly drawn), for which the percent activity (GTP binding) was 79% (active).
On to `CC(C)(C)c1ccc(/C=C2\SC(=O)N=C2N)cc1`, for which the percent activity (GTP binding) is 96%.
With `Cc1cc(N2CCN(C)CC2)nc2ccc(NC(=S)N3CCOCC3)cc12`, the percent activity (GTP binding) is 96%.
Then `Cc1cccc(C(=O)NNC(=O)c2cccc([N+](=O)[O-])c2)c1`, with 105%.
Then `CN(C)c1nnnn1-c1ccc(Cl)cc1`, with 96%; and `Cc1ccc(CN2CCN(Cc3ccc4ncccc4c3)CC2CCO)cc1` (stereo not drawn), with 94%.
Take `CCS(=O)(=O)C1=NSC2=NC(=O)/C(=C\c3cc(C)n(-c4cccc(OC)c4)c3C)C(=N)N21`: the percent activity (GTP binding) is 93%.
In the case of `C=CCC1(CC=C)CCCN1C(=O)CC1C(=O)NCCN1Cc1ccccc1OC` (stereo not drawn), the percent activity (GTP binding) is 99%.
As for `C=CCn1c(-c2sc(-c3ccccc3)nc2C)n[nH]c1=S`, the percent activity (GTP binding) was 90%.
For `CCn1c(COc2c(C)cccc2C)nnc1SCc1nc2ccccc2c(=O)[nH]1`, the percent activity (GTP binding) was 94%.
Turning to `COC(=O)c1ccc(-n2cnc3ccccc32)nc1`, the percent activity (GTP binding) was 95%.
Consider `O=C(N/N=C/c1ccco1)c1ccc(NC(=O)C2CC2)cc1`, for which the percent activity (GTP binding) was 92%.
Consider `CCCNCc1cc(OCC)c(OCC(=O)Nc2ccccc2)cc1Br`, for which the percent activity (GTP binding) is 96%.
For `COc1ccc(CCNC(=O)C(=O)NCc2ccccc2C)cc1OC` the value was 100%.
As for `CCOC(=O)c1ccc(Nc2cc(C)nc3nc(C)nn23)cc1`, the percent activity (GTP binding) is 99%.
For the molecule `O=C(NNC(=S)NCCCN1CCOCC1)c1ccncc1`, the percent activity (GTP binding) was 98%.
`O=[N+]([O-])c1cccc(/C([O-])=C(/C(=S)Nc2ccccc2F)[n+]2ccccc2)c1`: the percent activity (GTP binding) is 95%.
As for `O=C(COC(=O)CCc1ccc(S(=O)(=O)N2CCOCC2)cc1)Nc1cccc(Cl)c1`, the percent activity (GTP binding) was 97%.
As to `O=C(Cc1cccs1)Nc1nnc(C2CC2)s1`, the percent activity (GTP binding) is 99%.
Then `CCOC(=O)c1ccccc1NC(=S)N1CCC(C(N)=O)CC1`, with 97%.
As to `NS(=O)(=O)c1ccc(CCNC(=O)c2ccc(Cl)cc2[N+](=O)[O-])cc1`, the percent activity (GTP binding) is 92%.
For `COC(=O)C(C)N=Cc1ccccc1` (stereo not drawn) the value was 97%.
For `CN(c1ccccc1)c1ccc(/C=c2\s/c(=C(/C#N)C(=O)C(C)(C)C)n(Cc3ccco3)c2=O)cc1` the value was 143% [activator] (active); for `Cc1cc(C)cc(NC(=O)CSc2ccccc2)c1`, 91%.
Take `Nc1ccc(OCC(O)C[n+]2ccc(CCS(=O)(=O)[O-])cc2)cc1` (stereo not drawn): the percent activity (GTP binding) is 102%.
For `Cc1nnc(N/N=C/C2CC=CCC2)[nH]c1=O` (stereo not drawn), the percent activity (GTP binding) was 96%.
As to `O=C(NNc1cc(Cl)ccc1Cl)c1cccnc1Cl`, the percent activity (GTP binding) was 97%.
Turning to `CCOc1cc2[nH]c(=O)n(Cc3ccc(C(=O)NCCCN4CCCC4=O)cc3)c(=O)c2cc1OCC`, the percent activity (GTP binding) was 98%.
For `CCCCCCCNc1nc(Cl)nc(NCCO)n1` the value was 92%; for `CCOC(=O)N1CCC(=NNC(N)=O)CC1`, 102%; for `CCC(C)NCC(=O)Nc1ccc([N+](=O)[O-])cc1C(=O)Nc1ccccc1F` (stereo not drawn), 98%.
